The panel holds about 79,000 compounds, 15% with a hit somewhere; the sample as a whole holds those more often. Unmarked numbers belong to inactive results. Activity calls are given as the source filed them. Rule as the data show it: active = growth inhibition above about 70%; inactive = the rest.
Assay: NCI Yeast Anticancer Drug Screen. Data for the mgt1 strain (AID 153)
Settings: S. cerevisiae mgt1 mutant growth inhibition, active compounds read high
Description: Growth inhibition of yeast strains with defined genetic alterations is measured as a screen for potential anti-cancer activity. Selected strains with alterations in DNA damage repair or cell cycle control were exposed to compounds and growth inhibition was measured relative to vehicle treated controls. The strain used in this assay is mgt1

SMILES	growth inhibition (at 1.2 µM)	growth inhibition (at 3.7 µM)	growth inhibition (at 11.0 µM)	growth inhibition (at 33.0 µM)	growth inhibition (at 100.0 µM)
C/C1=C/C2OC(=O)C3(C)C2C(CC2(C)OC1=CC2=O)OC3(O)C(C)C (stereo not given)	-21%	-18%	8%	68%	93% (active)
COc1cc(NCCCCNCC(C)(C)C)c2ncccc2c1	0%	3%	6%	14%	2%
CC1CCC(C2=CSC3CCCCC3N2)CC1 (stereo not given)	-1%	4%	9%	32%	91% (active)
CC1(C)CC(=O)C(/C=N/c2nc(-c3ccc(Br)cc3)cs2)=C(O)C1	4%	6%	37%	96% (active)	98% (active)
N#C/C(=C\NC(=S)Nc1ccc(S(N)(=O)=O)cc1)C(=O)c1ccc2ccccc2c1	-2%	-3%	-3%	-12%	0%
O=C1C2=C(c3ccccc31)C(c1ccccc1)N1C(=O)CSC1=N2 (stereo not given)	-2%	1%	-7%	38%	81% (active)
CC(=O)CC(c1ccccc1)c1c(O)c2ccccc2oc1=O (stereo not given)	13%	4%	14%	44%	83% (active)
CC(C)OC(=O)NNc1cc(Cl)ccc1Cl	-4%	2%	19%	21%	88% (active)

From PubChem BioAssay (NCI)
